The source of these data is PubChem BioAssay (NCI).

Compounds without any hit were thinned out: in the full panel of roughly 79,000, 15% have a hit. A number with no mark means an inactive call. Cut-off read from the data, not from the text of the source: active = growth inhibition above about 70%; inactive = the rest.

The nature of this assay: NCI Yeast Anticancer Drug Screen. Data for the mec2-1 strain (AID 157). The settings on record: S. cerevisiae mec2-1 strain, active compounds read high; at 50.0 µM unless noted. Put shortly: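 Yeast mec2-1 mutant treated with compound. Readout: growth inhibition vs vehicle controls.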
As to `CCOC(=O)C1=C(O)C[C@]2(O)C3CC=C(C)[C@@H]4CCO[C@](OC)(C[C@H]2C1)[C@]34C(=O)OC` (some centres not stated), the growth inhibition is 12.8%. The same measure for `CN1CC(c2ccccc2)C(O)(C2(c3ccccc3)CN(C)CC(c3ccccc3)C2=O)C(c2ccccc2)C1` (configuration not stated): 7.25%; for `COc1ccc(C(=O)CN2CCN(c3ccccc3)CC2)cc1`: -7.05%; for `COc1ccc2c(c1)OC[C@@H]1c3cc(NS(=O)(=O)c4ccccc4)cc(OCc4ccccc4)c3O[C@H]21`: -8.75%. Take `CN(C)Cc1cc(C(=O)/C=C/c2ccc(Cl)c(Cl)c2)cc(CN(C)C)c1O`: the growth inhibition is -14.4%. Regarding `N#Cc1c(-c2ccc(Cl)cc2)c(-c2ccc(Cl)cc2)nn(CCOC(=O)CCC(=O)OCCn2nc(-c3ccc(Cl)cc3)c(-c3ccc(Cl)cc3)c(C#N)c2=O)c1=O`, the growth inhibition is 8.95%. With `CN(C)C(=O)C(c1ccccc1)C(c1ccccc1)N(C)C=O` (configuration not stated) the figure was -2.2%; with `Cc1ccc(S(=O)(=O)NC(=O)NNc2ccc(F)cc2)cc1`, 2.15%. The same measure for `CCSc1[nH]c(Nc2nc(-c3ccccc3)n(-c3ccccc3)n2)c(C(N)=O)c1C(N)=O`: 1.35%. With `CO[C@@H]1C2=CC=CC=C[C@H]2n2c(=O)n(-c3ccccc3)c(=O)n21` the figure was 18.6%; with `Cn1nc(-c2ccccc2)c(C(=O)/C=C/c2ccccc2)c(N2CCCCC2)c1=O`, -11.6%. As to `CC(=O)[C@@]1(O)CC[C@H]2[C@@H]3CC[C@@H]4C[C@H](O)CC[C@]4(C)[C@H]3[C@H](O)C[C@@]21C`, the growth inhibition was -3.7%. The same measure for `COc1ccc(/C(C)=N/NC(=O)c2ccncc2)cc1OC`: -9.9%. With `CCCCCCCCSC(=N)N` the figure was -14.1%; with `O=C(NO)/C(CC(=O)c1cccc(O)c1)=N\O`, 10.1%. `CN(C)c1ccc(/C=C2\C(=O)/C(=C\c3ccc(N(C)C)cc3)c3ccccc32)cc1`: the growth inhibition was -4.25%.

`CCS(=O)(=O)c1ccc(NC(=O)OC2CCC3(C)C(=CCC4C3CCC3(C)C(C(C)CCCC(C)C)CCC43)C2)cc1` (configuration not stated): the growth inhibition is 6.15%. The same measure for `O=C1CC(Br)C(c2ccccc2)(c2ccccc2)O1` (configuration not stated): 9.4%; for `O=C(OCC1OCOC2C(COC(=O)c3ccccc3)OCOC12)c1ccccc1` (configuration not stated): 4.35%. The same measure for `O=[N+]([O-])c1ccc(N(CCO)CCO)cc1`: -12.8%; for `Cc1ccc(NC(=O)C(=O)CC(=O)c2sc(Nc3c(C)cccc3C)nc2C)cc1C`: -9.95%. For `COC1CCC(/C=C(\C#N)C2CCC(C)CC2)CC1` (configuration not stated), the growth inhibition is 22.1%.
